Among the data in paper PMC7862700, “An all-to-all approach to the identification of sequence-specific readers for epigenetic DNA modifications on cytosine” are binding signal values, retold here.

What all share (assay): DAPPL (digital affinity profiling via proximity ligation, sequencing); 10 mM Tris-HCl pH 7.5, 50 mM NaCl, 1 mM DTT, 4% glycerol, room temperature, 30 min; GST-TFs on glutathione beads, 16-mer random dsDNA library, 0.1% formaldehyde crosslink after washing; high values mean tight binding
Common to all, as to settings: protein: recombinant; tags: N-terminal GST; dsDNA, one strand shown

For one assay, the target named is T1, EHF (Homo sapiens, UniProt Q9NZC4 1-300).
T1 sequence: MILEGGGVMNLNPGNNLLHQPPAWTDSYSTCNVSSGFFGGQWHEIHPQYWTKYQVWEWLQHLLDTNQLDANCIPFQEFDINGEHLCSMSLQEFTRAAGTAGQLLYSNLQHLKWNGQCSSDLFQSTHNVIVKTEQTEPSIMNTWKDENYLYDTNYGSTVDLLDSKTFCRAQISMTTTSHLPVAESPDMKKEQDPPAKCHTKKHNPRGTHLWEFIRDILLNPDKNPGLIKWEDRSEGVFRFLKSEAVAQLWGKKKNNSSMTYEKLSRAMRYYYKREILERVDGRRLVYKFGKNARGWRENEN
Put shortly:
(§1)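 Sequencing on an Illumina NextSeq500 followed washing, crosslinking with 0.1% formaldehyde, proximity ligation (BsaI/T4 ligase, 1 h, 37 °C) and PCR amplification of pools that had been incubated for 30 min at room temperature with 200 nmole of a random double-stranded 16-mer DNA library in Tris/NaCl/DTT/glycerol buffer. Each pool held DNA-barcoded human transcription factors, expressed in yeast as GST fusions and captured on glutathione beads, plus a tag-only sample. Binding signal is a hexamer's read frequency for a factor divided by its frequency in the tag-only sample.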

For the next assay, the target named is T2, ELK3 (Homo sapiens, UniProt P41970 1-407).
T2 sequence: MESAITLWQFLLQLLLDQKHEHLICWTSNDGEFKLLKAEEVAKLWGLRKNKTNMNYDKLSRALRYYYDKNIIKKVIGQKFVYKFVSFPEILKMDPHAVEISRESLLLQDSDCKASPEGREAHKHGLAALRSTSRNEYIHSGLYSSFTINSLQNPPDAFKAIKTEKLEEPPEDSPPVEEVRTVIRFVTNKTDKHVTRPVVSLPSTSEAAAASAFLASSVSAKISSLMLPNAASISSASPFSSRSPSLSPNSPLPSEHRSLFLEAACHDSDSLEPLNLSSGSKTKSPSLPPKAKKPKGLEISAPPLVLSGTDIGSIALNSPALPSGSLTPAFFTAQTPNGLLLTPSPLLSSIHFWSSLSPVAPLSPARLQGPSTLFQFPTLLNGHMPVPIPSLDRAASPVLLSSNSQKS
An outline of the steps:
as §1

In the next assay the target is T3, SPIC (Homo sapiens, UniProt Q8N5J4 1-248).
T3 sequence: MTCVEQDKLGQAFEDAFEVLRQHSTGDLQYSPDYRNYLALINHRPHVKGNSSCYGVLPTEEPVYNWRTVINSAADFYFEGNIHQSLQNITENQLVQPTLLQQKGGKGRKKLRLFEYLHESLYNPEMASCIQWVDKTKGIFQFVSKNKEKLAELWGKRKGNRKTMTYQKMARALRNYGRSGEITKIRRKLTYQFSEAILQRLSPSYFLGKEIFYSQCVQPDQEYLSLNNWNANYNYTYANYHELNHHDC
Put shortly: as §1

The target in a further assay is ELF4 (Homo sapiens, UniProt Q99607 1-663). An outline of the steps:
as §1

The target in a further assay is T4, ELF3 (Homo sapiens, UniProt P78545 1-371).
T4 sequence: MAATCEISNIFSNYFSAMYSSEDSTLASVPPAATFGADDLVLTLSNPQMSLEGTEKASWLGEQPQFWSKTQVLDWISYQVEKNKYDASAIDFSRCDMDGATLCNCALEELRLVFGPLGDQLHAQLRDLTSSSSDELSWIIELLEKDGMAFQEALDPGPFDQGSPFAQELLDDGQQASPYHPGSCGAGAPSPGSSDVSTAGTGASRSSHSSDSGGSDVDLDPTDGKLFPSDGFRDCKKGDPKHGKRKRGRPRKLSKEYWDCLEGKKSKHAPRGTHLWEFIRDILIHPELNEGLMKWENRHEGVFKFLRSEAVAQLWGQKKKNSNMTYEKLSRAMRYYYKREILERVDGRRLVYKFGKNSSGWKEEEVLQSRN
An outline of the steps:
as §1

The target of another assay is ETV1 (Homo sapiens, UniProt P50549 1-477). Put shortly: as §1
The next assay concerns the target T5, ERF (Homo sapiens, UniProt P50548 1-548).
T5 sequence: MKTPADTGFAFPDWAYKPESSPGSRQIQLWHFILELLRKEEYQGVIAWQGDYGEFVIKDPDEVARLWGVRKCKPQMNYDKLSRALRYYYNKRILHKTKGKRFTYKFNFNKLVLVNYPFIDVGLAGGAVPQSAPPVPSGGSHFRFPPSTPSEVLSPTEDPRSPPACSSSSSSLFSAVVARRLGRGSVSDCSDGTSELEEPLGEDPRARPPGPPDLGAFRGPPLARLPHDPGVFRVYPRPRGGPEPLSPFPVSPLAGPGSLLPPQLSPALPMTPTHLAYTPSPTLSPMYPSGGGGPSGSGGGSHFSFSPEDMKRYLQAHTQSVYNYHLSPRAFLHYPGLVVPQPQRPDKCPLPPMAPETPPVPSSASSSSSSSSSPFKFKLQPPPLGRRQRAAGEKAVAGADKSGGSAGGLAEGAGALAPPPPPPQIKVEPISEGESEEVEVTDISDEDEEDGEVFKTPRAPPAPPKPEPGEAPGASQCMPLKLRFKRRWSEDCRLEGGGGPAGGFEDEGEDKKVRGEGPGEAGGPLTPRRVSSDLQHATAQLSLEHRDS
Put shortly:
as §1

A further assay concerns the target T6, ETV7 (Homo sapiens, UniProt Q9Y603 1-341).
T6 sequence: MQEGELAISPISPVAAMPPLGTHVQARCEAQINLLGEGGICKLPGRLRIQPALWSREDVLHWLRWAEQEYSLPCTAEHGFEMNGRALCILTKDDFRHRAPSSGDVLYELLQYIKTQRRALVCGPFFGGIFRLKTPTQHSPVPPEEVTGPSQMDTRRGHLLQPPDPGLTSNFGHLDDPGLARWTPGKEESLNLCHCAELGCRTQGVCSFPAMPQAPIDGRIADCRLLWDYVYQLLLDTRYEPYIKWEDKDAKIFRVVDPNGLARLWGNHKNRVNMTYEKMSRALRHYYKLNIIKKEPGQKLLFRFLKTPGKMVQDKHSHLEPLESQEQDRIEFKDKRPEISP
Put shortly:
as §1

A further assay has as its target T7, GABPA (Homo sapiens, UniProt Q06546 1-454).
T7 sequence: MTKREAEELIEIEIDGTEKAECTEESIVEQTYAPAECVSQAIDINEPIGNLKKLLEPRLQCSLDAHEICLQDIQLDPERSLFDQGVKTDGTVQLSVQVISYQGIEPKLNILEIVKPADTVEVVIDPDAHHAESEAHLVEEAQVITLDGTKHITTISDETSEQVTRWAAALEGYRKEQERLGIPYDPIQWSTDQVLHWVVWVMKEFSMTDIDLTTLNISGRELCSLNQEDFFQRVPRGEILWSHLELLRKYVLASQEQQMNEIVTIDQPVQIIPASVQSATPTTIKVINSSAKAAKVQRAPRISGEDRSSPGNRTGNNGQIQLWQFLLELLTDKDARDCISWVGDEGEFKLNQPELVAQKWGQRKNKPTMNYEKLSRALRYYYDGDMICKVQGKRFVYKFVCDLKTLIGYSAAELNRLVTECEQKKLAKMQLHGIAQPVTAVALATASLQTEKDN
An outline of the steps: as §1

The next assay concerns the target ELF1 (Homo sapiens, UniProt P32519 1-619). Put shortly: as §1
In a further assay the target is SPIB (Homo sapiens, UniProt Q01892 1-262). An outline of the steps:
as §1

For a further assay, the target named is T8, ELK4 (Homo sapiens, UniProt P28324-2 1-405).
T8 sequence: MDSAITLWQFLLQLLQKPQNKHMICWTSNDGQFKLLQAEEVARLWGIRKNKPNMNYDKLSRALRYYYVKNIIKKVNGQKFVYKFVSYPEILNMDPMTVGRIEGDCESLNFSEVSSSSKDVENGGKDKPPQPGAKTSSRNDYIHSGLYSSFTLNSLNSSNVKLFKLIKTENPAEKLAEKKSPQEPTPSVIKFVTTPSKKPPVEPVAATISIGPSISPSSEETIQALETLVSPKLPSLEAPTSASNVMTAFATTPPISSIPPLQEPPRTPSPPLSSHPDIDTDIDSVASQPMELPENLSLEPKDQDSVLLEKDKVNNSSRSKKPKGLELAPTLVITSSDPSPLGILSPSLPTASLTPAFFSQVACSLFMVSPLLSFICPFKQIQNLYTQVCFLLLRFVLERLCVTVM
An outline of the steps: as §1

A further assay has as its target T9, ETV3L (Homo sapiens, UniProt Q6ZN32 1-361).
T9 sequence: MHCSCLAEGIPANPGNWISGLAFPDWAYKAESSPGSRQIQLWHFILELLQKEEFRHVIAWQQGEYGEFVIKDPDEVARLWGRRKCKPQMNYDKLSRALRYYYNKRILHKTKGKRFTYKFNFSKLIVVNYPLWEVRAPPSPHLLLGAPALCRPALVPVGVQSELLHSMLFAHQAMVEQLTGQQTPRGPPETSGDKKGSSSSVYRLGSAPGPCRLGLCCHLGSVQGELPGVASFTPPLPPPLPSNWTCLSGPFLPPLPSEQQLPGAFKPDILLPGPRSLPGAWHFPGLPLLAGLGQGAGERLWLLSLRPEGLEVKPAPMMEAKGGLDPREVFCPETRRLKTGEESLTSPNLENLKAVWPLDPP
Put shortly:
as §1

The next assay addresses T10, ETS2 (Homo sapiens, UniProt P15036 1-469).
T10 sequence: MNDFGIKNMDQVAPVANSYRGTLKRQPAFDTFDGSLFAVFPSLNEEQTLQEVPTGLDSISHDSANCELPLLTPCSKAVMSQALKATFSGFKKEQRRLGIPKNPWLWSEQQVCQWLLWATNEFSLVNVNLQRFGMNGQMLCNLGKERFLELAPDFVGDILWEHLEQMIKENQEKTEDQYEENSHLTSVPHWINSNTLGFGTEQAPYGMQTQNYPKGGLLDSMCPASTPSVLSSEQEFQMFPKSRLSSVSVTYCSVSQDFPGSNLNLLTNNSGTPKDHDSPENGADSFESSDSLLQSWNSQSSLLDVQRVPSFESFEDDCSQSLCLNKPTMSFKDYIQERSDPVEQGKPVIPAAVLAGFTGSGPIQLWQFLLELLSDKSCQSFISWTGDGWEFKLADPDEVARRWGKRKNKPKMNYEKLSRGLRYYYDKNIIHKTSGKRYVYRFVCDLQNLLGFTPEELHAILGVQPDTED
Put shortly:
as §1

A further assay concerns the target T11, SPDEF (Homo sapiens, UniProt O95238 1-335).
T11 sequence: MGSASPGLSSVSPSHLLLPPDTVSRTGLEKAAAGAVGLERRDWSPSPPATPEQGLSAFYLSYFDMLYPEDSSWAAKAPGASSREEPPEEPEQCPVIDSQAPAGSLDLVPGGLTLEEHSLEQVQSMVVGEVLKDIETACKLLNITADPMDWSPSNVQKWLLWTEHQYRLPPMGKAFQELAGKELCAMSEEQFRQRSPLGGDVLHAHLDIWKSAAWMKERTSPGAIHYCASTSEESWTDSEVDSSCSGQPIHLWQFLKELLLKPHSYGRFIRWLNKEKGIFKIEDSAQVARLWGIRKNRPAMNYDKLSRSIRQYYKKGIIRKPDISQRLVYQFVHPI
Put shortly: as §1

ETV1, sequence (P50549 whole entry): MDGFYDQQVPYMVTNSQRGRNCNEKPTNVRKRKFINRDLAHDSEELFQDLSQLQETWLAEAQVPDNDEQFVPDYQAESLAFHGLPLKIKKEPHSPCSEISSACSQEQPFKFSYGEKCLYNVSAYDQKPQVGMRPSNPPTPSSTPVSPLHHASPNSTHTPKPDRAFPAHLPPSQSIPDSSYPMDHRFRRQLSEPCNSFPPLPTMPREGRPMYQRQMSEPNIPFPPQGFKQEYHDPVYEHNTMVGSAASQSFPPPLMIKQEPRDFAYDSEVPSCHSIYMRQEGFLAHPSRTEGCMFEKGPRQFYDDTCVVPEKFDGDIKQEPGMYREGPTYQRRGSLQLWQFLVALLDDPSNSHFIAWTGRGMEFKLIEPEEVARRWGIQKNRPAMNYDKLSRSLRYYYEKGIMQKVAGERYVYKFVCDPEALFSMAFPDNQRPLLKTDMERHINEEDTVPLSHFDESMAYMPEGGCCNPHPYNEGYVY
ELF4, sequence (Q99607 whole entry): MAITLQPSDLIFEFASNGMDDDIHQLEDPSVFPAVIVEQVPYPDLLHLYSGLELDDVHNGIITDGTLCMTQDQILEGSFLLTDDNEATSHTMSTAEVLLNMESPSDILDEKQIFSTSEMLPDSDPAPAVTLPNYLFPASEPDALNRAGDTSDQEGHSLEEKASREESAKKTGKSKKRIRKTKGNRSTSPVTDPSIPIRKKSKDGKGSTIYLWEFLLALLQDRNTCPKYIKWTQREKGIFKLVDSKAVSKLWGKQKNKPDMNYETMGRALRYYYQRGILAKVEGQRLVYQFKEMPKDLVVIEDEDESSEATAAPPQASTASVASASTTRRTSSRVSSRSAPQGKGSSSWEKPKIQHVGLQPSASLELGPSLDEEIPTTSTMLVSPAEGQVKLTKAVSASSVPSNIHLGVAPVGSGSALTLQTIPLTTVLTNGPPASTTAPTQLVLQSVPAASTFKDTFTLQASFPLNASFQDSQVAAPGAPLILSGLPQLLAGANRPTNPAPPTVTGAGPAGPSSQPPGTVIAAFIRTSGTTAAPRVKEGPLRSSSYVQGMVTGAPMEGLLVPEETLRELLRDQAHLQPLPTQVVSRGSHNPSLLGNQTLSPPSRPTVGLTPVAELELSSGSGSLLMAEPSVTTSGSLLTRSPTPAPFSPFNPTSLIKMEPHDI
SPIB, sequence (Q01892 whole entry): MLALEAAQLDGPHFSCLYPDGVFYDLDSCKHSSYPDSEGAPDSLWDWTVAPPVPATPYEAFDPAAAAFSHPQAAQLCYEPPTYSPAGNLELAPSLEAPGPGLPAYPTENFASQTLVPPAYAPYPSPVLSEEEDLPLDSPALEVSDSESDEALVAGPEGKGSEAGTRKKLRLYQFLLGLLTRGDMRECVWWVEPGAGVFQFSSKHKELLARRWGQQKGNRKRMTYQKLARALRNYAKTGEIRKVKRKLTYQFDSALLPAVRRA
ELF1, sequence (P32519 whole entry): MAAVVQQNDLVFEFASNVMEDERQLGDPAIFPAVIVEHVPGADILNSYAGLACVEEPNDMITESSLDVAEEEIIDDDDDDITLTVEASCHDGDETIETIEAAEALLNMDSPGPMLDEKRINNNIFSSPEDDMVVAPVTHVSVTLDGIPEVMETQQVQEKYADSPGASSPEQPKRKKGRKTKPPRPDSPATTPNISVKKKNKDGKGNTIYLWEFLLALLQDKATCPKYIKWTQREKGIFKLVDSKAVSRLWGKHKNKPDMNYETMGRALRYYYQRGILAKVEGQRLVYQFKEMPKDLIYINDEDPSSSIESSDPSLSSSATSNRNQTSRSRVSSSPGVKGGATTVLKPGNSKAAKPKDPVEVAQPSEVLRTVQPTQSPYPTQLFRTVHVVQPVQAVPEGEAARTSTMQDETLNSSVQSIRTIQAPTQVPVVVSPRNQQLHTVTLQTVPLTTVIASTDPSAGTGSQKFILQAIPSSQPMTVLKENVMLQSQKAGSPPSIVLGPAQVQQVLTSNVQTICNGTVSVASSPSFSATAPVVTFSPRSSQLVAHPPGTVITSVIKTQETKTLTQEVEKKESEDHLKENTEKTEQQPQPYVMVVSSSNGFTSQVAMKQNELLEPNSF

Take AGATCT: the binding signal with EHF is 1.04 fold enrichment (6-mer frequency, TF over GST control); with ELK3 it was 1.07 fold enrichment (6-mer frequency, TF over GST control); with SPIC it was 1.07 fold enrichment (6-mer frequency, TF over GST control); with ELF4 it was 1.01 fold enrichment (6-mer frequency, TF over GST control); in the assay with ELF3, 1.09 fold enrichment (6-mer frequency, TF over GST control); with ETV1, 1.1 fold enrichment (6-mer frequency, TF over GST control). Also, the binding signal in the assay with ERF was 1.05 fold enrichment (6-mer frequency, TF over GST control); with ETV7 it was 1.05 fold enrichment (6-mer frequency, TF over GST control).
Turning to GCTAGT, the binding signal in the assay with GABPA was 1.06 fold enrichment (6-mer frequency, TF over GST control); with ELF1, 1.16 fold enrichment (6-mer frequency, TF over GST control); in the assay with EHF, 1.08 fold enrichment (6-mer frequency, TF over GST control); with SPIB, 1.09 fold enrichment (6-mer frequency, TF over GST control); with ELK3 it was 1.11 fold enrichment (6-mer frequency, TF over GST control); with SPIC, 1.2 fold enrichment (6-mer frequency, TF over GST control). Also, the binding signal in the assay with ELF4 is 1.05 fold enrichment (6-mer frequency, TF over GST control); in the assay with ELK4, 1.07 fold enrichment (6-mer frequency, TF over GST control); with ELF3, 1.04 fold enrichment (6-mer frequency, TF over GST control); with ETV1, 1.02 fold enrichment (6-mer frequency, TF over GST control); with ERF, 1.01 fold enrichment (6-mer frequency, TF over GST control); with ETV3L it was 1 fold enrichment (6-mer frequency, TF over GST control). Also, the binding signal with ETS2 is 1.07 fold enrichment (6-mer frequency, TF over GST control); with SPDEF, 1.07 fold enrichment (6-mer frequency, TF over GST control); in the assay with ETV7 it was 1.13 fold enrichment (6-mer frequency, TF over GST control).
